Data published in paper PMC4336329 (PLoS ONE, 2015).
In all, about 310,000 compounds went through this assay and about 14,000 (4.5%) showed an effect of 50% or more. The effect is printed as a negative number. What follows is part of a selection rich in strong results, with near analogues and random picks from the rest.

The molecules below were run against human ether-à-go-go-related gene (hERG) potassium channel (human, UniProt Q12809) (assay: primary screen, population patch clamp on CHO cells stably expressing hERG; higher = less effect of the substance).
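Also: peak tail current of the secondary pulse compared with the same well before compound.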

Chain of human ether-à-go-go-related gene (hERG) potassium channel (Q12809 whole entry, looked up): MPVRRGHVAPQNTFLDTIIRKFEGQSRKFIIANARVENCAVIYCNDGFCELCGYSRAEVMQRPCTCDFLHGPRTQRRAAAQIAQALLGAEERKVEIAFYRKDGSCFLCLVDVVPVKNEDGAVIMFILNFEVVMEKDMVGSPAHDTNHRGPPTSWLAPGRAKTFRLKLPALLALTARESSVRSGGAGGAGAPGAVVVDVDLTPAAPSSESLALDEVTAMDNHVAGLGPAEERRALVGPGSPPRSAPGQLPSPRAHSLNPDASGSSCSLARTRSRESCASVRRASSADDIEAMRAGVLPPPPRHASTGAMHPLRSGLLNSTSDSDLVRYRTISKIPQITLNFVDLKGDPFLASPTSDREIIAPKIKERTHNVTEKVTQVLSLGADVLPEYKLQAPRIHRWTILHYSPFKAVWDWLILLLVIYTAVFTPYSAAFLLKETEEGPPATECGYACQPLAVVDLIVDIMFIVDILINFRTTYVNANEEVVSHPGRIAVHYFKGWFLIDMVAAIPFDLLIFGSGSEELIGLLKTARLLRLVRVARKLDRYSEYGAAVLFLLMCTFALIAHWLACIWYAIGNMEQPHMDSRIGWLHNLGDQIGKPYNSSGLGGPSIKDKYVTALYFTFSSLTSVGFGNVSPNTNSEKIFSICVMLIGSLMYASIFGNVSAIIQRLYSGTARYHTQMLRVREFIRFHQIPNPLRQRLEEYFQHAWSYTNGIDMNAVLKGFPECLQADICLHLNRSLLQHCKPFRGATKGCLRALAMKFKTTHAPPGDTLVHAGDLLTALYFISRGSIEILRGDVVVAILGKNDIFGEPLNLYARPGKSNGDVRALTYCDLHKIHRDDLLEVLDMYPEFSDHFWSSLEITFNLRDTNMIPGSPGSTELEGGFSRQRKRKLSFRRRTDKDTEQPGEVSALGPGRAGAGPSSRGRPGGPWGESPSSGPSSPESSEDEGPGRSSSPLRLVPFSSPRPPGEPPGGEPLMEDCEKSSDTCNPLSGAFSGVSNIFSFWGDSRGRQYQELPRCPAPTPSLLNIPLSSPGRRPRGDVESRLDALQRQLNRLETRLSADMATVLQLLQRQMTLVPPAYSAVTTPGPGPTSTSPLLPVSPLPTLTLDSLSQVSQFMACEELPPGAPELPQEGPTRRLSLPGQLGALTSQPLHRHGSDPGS

| Compound | hERG current change (%, negative = inhibition) at 10uM [%] |
| --- | --- |
| CCOC(=O)c1nn(-c2ccc(C)cc2)c(=O)cc1OCC(=O)Nc1cccc(OC)c1 | 1.6 |
| CN(Cc1ccccc1)C(=O)C1CCCN(Cc2cccc(Cl)c2)C1.O=C(O)C(=O)O (stereo not drawn) | -23.5 |
| Cc1ccc(S(=O)(=O)N2CCC(C)CC2)c([N+](=O)[O-])c1 | -12.9 |
| O=C(COC(=O)Cc1ccc(-c2ccccc2)cc1)NCc1ccccc1 | 20.8 |
| Cc1ccc(S(=O)(=O)Oc2ccc(/C=N/NC(=O)c3c(Cl)cnn3C)cc2)cc1 | -8.14 |
| CC(C)(C)OC(=O)N[C@@H](CC(=O)OCc1ccccc1)C(=O)O | 10.9 |
| CCOC(=O)c1c(OCCO)nn(-c2ccccc2)c1N | 14.1 |
| Cc1nc(NC(CC(C)C)C(=O)O)c2nc(C)oc2n1 (stereo not drawn) | -3.03 |
| Cc1cc(=O)cc(C)n1-c1ccc(F)cc1F | 0.384 |
| COc1ccc(S(=O)(=O)N2CCCCC2)cc1NC(=O)c1cc([N+](=O)[O-])ccc1N1CCOCC1 | -30.4 |
| COc1ccccc1N1CCN(C(=O)c2ccc([N+](=O)[O-])s2)CC1 | -54.5 |
| O=S1(=O)CCN(Cc2ccccc2Cl)CC1 | -11.1 |
| Cl.OC(COc1cccc2ccccc12)CN1CCN(c2ccccn2)CC1 (stereo not drawn) | -49.2 |
| CC(C)N1CCC(N2CCN(Cc3ccc4nsnc4c3)CC2CCO)CC1 (stereo not drawn) | -8.62 |
| CCOc1ccccc1NC(=O)N1CCC(NC(=O)c2ccccc2C)CC1 | -1.06 |
| CCC(C)NC(=O)c1ccc(CSc2nc3ccncc3n2Cc2ccc(F)cc2)cc1 (stereo not drawn) | -59 |
| COc1cc(-c2nc3ccccn3c2NCC2CCCO2)ccc1O (stereo not drawn) | -17.9 |
| O=C(NC(=S)Nc1ccc2cn[nH]c2c1)c1ccccc1 | -2.32 |
| CC1(C)OC(=O)C(=NNc2ccccc2[N+](=O)[O-])C(=O)O1 | 24.3 |
| CCCCn1nnnc1SCC(=O)N(CC)CC | 10.4 |
| Cc1ccc(C(=O)Nc2nc3ccccc3s2)s1 | 8.75 |
| CN(C)c1nc(N)ncc1-c1ccc(Oc2ccccc2)cc1 | 18 |
| COc1ccc(/C=N/n2c(=O)[nH]c3c([nH]c4ccc(F)cc43)c2=O)cc1CN1CCCCC1 | -19.1 |
| Cc1cc(C)c(C)c(S(=O)(=O)N2CCN(Cc3nc4ccccc4[nH]3)CC2)c1C | 0.133 |
| O=C(c1ccc(OC2CCN(Cc3ccccc3OC(F)F)CC2)cc1)N1CCCC1 | -3.42 |
| Cc1cc(OCc2cc(C(=O)NCc3cc(C(C)C)no3)no2)cc(C)c1Cl | 9.79 |
| Nc1nc(NCCCN2CCOCC2)nc(Nc2ccc(F)cc2)c1[N+](=O)[O-] | -58.6 |

| Compound | hERG current change (%, negative = inhibition) at 10uM [%] |
| --- | --- |
| O=C(C1=C[C@@H](c2ccc3c(c2)OCO3)C[C@@H](OCCCCO)O1)N1CCN(Cc2ccc3c(c2)OCO3)CC1 | -65.9 |
| COC(=O)C1=C(c2ccc(F)cc2OCc2ccccc2)C[C@@H]2CC[C@H]1N2C(=O)NCc1ccc(F)cc1 | -5.76 |
| CC(C)[C@H](NC(=O)c1ccco1)C(=O)OCC(=O)NC12CC3CC(CC(C3)C1)C2 | -18.7 |
| O=C(NCCc1csc(-c2ccccc2)n1)c1ccccc1F | -49.5 |
| Cc1ccc(-n2ncc3c2CC(C)(C)CC3NC(=O)CCc2ccc(=O)[nH]n2)cc1 (stereo not drawn) | -11.2 |
| CCOC(=O)c1c(S(=O)(=O)NCc2cccs2)c(C)n(C)c1C | -12.1 |
| CCOC(=O)C1(Cc2cccc(OC)c2)CCN(C/C=C/c2ccc(OC)cc2)CC1 | -72.3 |
| COc1ccc(CC(=O)Nc2ccc(-c3noc(COc4ccccc4C)n3)cc2)cc1 | 2.1 |
| O=C(O)c1cccc(S(=O)(=O)Nc2ccc3c(c2)OCO3)c1 | 23.4 |
| CSc1ncccc1C(=O)N1CCCC(CCC(=O)NCc2ccccc2F)C1 (stereo not drawn) | 6.52 |
| Cc1cccc(Cl)c1NC(=O)N1CCN(c2ccnc3cc(Cl)ccc23)CC1 | -16.8 |
| Cc1ccc(N2CC(C(=O)N3CCC4(CC3)CC(=O)c3ccccc3O4)CC2=O)cc1 (stereo not drawn) | -71.6 |
| COc1ccccc1NC(C)=[N+](C)CCNS(=O)(=O)c1ccc(Cl)cc1.[I-] | -58.7 |
| O=C(c1ccco1)N1CCN(C(=O)c2cc(-c3ccccc3F)no2)CC1 | -15.8 |
| O=C(O)C(=O)O.OC(CNC1CCCCCCC1)c1ccccc1 (stereo not drawn) | 2.95 |
| Cn1c(SCC(=O)N/N=C/c2ccco2)nc2ccccc21 | -2.38 |
| CCN(C(=O)CSc1nc2nc(C)cc(C)n2n1)C1CCS(=O)(=O)C1 (stereo not drawn) | 20.5 |
| Cc1ccc(NC(NC(=O)OCCn2c([N+](=O)[O-])cnc2C)C(Cl)(Cl)Cl)cc1 (stereo not drawn) | 6.71 |
| CCSc1ncnc2c(C#N)c3n(c12)CCCCC3 | -23.8 |
| CCC(C)(C)NC(=O)CN(Cc1cccs1)C(=O)CCC(=O)Nc1nccs1 | -36.6 |
| Cc1ccc(NC(=O)c2cccs2)cc1NC(=O)c1cccc(F)c1 | 5.36 |
| COc1ccccc1N1CCN(CCCNC(=O)Nc2ccccc2C)CC1 | -33.7 |
| CCn1c(=O)cc(OCC(=O)N2CCN(c3ccc(F)cc3)CC2)c2ccccc21 | -69.8 |
| Cc1ccc(-c2csnn2)cc1 | 6.13 |
| Cc1ccc2c(c1)C1CN(C)CCC1N2C(=O)Cn1nnc(-c2ccccc2F)n1 (stereo not drawn) | -60.1 |
| COc1cccc(NC(=O)CN(C)C(=O)Cc2c(C)nc3ccccc3c2C)c1 | -62.8 |
| CC(=O)Nc1ccc(C(=O)N/N=C/c2ccccc2OCc2ccccc2)cc1 | 29.2 |
